Among all 310,000 compounds or so, about 14,000 (4.5%) showed an effect of 50% or more. The effect is printed as a negative number. The full list was thinned out, with strong results kept by preference.
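Also: peak tail current of the secondary pulse compared with the same well before compound.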

In the experiment the target is human ether-à-go-go-related gene (hERG) potassium channel (human, UniProt Q12809). As to the kind of experiment: primary screen, population patch clamp on CHO cells stably expressing hERG; higher = less effect of the substance.
Sequence of human ether-à-go-go-related gene (hERG) potassium channel (Q12809 whole entry, looked up): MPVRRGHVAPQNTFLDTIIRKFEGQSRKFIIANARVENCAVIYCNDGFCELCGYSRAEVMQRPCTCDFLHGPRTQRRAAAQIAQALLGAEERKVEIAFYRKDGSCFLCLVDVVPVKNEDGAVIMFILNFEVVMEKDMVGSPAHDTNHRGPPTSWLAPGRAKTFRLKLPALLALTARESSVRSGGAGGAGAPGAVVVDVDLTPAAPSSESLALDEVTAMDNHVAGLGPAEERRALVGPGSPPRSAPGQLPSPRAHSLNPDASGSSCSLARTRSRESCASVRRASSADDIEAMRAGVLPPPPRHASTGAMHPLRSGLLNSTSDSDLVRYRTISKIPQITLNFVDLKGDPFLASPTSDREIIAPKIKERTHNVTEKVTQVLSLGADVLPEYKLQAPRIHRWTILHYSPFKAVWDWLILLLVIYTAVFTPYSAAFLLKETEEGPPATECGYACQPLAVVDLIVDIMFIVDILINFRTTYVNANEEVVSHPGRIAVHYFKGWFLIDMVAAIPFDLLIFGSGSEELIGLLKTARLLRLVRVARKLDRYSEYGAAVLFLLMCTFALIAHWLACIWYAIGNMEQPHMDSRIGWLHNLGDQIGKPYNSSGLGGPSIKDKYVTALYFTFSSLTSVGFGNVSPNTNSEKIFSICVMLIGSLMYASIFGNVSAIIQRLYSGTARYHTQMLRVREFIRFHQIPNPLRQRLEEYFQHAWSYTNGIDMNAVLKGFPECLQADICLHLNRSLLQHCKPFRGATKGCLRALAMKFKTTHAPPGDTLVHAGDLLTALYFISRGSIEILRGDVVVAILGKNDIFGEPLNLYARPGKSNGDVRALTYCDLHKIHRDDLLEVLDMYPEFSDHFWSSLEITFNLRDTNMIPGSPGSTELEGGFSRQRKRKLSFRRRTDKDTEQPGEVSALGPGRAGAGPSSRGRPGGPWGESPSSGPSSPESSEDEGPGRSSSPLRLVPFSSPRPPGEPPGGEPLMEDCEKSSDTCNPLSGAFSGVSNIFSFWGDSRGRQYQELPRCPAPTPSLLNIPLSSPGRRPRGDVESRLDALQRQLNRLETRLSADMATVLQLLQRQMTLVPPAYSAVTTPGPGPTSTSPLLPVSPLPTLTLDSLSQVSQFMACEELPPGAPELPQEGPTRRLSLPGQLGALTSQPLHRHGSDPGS
As to `CC(=O)c1cccc(NC(=O)C2CCN(C(=O)c3ccccc3Cl)CC2)c1`, the “hERG current change (%, negative = inhibition) at 10uM” value was -0.359%.
For the molecule `CC(C)CCN1C(=O)c2ccccc2C1C(=O)NCc1cccnc1` (stereo not shown), the “hERG current change (%, negative = inhibition) at 10uM” value amounted to -16.1%.
Take `Oc1c(Br)cc(/C=N/Nc2nncc3ccccc23)cc1Br`: the “hERG current change (%, negative = inhibition) at 10uM” value stood at 27.8%.
Consider `Cc1cccn2c(=O)c3cc(C(=O)NC4CCCCC4)c(=N)n(CCN4CCOCC4)c3nc12`, for which the “hERG current change (%, negative = inhibition) at 10uM” value is -87%.
`CCCN1CCN(C(=O)c2cn(CC(C)C)c(=O)c3cc(OC)c(OC)cc23)CC1`: the “hERG current change (%, negative = inhibition) at 10uM” value was -41.1%.
With `CCC(CC)C(=O)Nc1nnc(S(=O)(=O)N2CCCCCC2)s1` the figure was 1.54%.
With `Cc1nn(Cc2ccccc2)c(C)c1NC(=O)Cn1nc([N+](=O)[O-])c(Cl)c1C` the figure was -10.4%; with `O=C(O)CCn1c(=S)n(CCC(=O)O)c2ccccc21`, -1.59%; with `Cc1sc2nc(CN3CCCCC3)nc(Cl)c2c1C`, -24.5%.
Take `COc1cc(O)c(C(CC(=O)N2CCCCC2)c2ccc3c(c2)OCO3)c(OC)c1` (stereo not shown): the “hERG current change (%, negative = inhibition) at 10uM” value is listed as 5.41%.
Turning to `Cc1ccc(NC(=O)NCCN2CCCCC2)cc1Cl`, the “hERG current change (%, negative = inhibition) at 10uM” value was -51.7%.
With `O=C(N/C(=C\c1ccco1)C(=O)N1CCCC1)c1ccccc1`, the “hERG current change (%, negative = inhibition) at 10uM” value came to 1.23%.
With `OCC1(Cc2cccc(C(F)(F)F)c2)CCN(Cc2cc(F)cc(F)c2)CC1` the figure was -43.4%; with `COc1ccc(N2CCN(C(=O)CSc3ccccc3)CC2)cc1`, 4.44%.
Then `O=C(O)CCCNC(=O)/C=C/c1ccco1`, with 12.5%; and `CN(c1ccc(C(=O)N2CCN(Cc3ccccc3)CC2)cc1)S(=O)(=O)c1ccc(Cl)cc1`, with -24.9%; and `CCC/C(=N\NC(=O)Cc1csc(N2CCOCC2)n1)c1ccccc1`, with -13.5%.
As to `CCOC(=O)C1=C(CC)OC(N)=C(C#N)C1c1ccsc1` (stereo not shown), the “hERG current change (%, negative = inhibition) at 10uM” value is on record as 1.69%.
As to `CCOc1ccc2[nH]c3c(NCCC(C)C)ncnc3c2c1`, the “hERG current change (%, negative = inhibition) at 10uM” value amounted to 7.2%.
With `CCN(CC)c1nc2c(c(=O)[nH]c(=O)n2C)n1CCCc1ccccc1` the figure was -45.3%.
Then `CC1=CCC(C(=O)O)C(C(=O)Nc2ccc(-c3nc4ccc(C)cc4s3)cc2)C1` (stereo not shown), with 7.8%.
As to `OC1CCCN(c2ncnc3c2nnn3Cc2c(F)cccc2Cl)C1` (stereo not shown), the “hERG current change (%, negative = inhibition) at 10uM” value was 0.989%.
For `O=C(Nc1nccs1)c1cccc(NC(=O)C(F)(F)F)c1`, the “hERG current change (%, negative = inhibition) at 10uM” value came out at -5.07%.
Then `CC(=O)Nc1ccc(S(=O)(=O)N2CCN(S(=O)(=O)N3CCCCCC3)CC2)cc1`, with 8.41%.
Then `CCCn1c(N)c(C(=O)CN(C)CC(=O)Nc2ccc(F)cc2)c(=O)[nH]c1=O`, with -70.6%; and `CCOC(=O)C(C)Oc1ccc2c(-c3cccc([N+](=O)[O-])c3)cc(=O)oc2c1` (stereo not shown), with -62.4%; and `O=C(OCC1CC(c2ccccc2)=NO1)c1ccc(Cl)cc1` (stereo not shown), with 18.6%.
With `CCOC(=O)C1C(=O)NC(N2CCCCC2)=NC1c1ccco1` (stereo not shown) the figure was 8.22%; with `COc1ccc(CCNC(=O)c2cc3c(=O)n4ccccc4nc3n(CC3CCCO3)c2=N)cc1OC` (stereo not shown), -78.4%.
On to `CCC(C)N(CCNC(=O)c1ccc2c(c1)NC(=O)c1ccccc1S2)C1CCCCC1` (stereo not shown), for which the “hERG current change (%, negative = inhibition) at 10uM” value was -66.4%.
With `O=C(CNC(=O)C12CC3CC(CC(C3)C1)C2)N/N=C\c1ccco1` the figure was 5.05%.
In the case of `COc1ccc(C(=O)[C@H]2[C@H]3C(=O)N(c4ccccc4)C(=O)[C@H]3C3C=CC=NN32)cc1` (stereo partly shown), the “hERG current change (%, negative = inhibition) at 10uM” value is given as 4.94%.
Then `Cc1ccc2c(c1)N(C(=O)CCC(=O)N1CCN(c3ccccn3)CC1)CC(C)O2` (stereo not shown), with -46.1%; and `Cc1sc2nc(CN3CCCC3)nc(N3CCN(S(=O)(=O)c4cccs4)CC3)c2c1C`, with -70.7%.
As to `COc1cccc(O)c1CN1CCC(n2nccc2NC(=O)c2ccc3c(c2)OCO3)CC1`, the “hERG current change (%, negative = inhibition) at 10uM” value is recorded as -24%.
With `Cc1nc(N2CCC(C(N)=O)CC2)c2c(-c3cccs3)csc2n1` the figure was -0.812%.
As for `COc1cc(OC)cc(C(=O)N[C@H](C(=O)Nc2cc(C)cc(C)c2)C(C)C)c1`, the “hERG current change (%, negative = inhibition) at 10uM” value is given as -54.7%.
With `CCOC(=O)C1CCN(Cc2ccc(OC)cc2OC)CC1` the figure was -45.2%.
Then `FC(F)(F)c1ccccc1CN1CCCC(N2CCN(c3ccccc3)CC2)C1` (stereo not shown), with -0.712%; and `COC(=O)c1ccc(COc2cccc3c2CCN(Cc2cccc(C)c2)C3=O)o1`, with -3.41%; and `CC(C)CC(=O)NC(=S)N1CCN(c2ccc([N+](=O)[O-])cc2Cl)CC1`, with -30.9%.
Then `Cc1cc(C)n2nc(SCCOc3ccccc3F)nc2n1`, with -22.7%; and `COc1ccc(N2CCN(C(=O)c3ccc4c(c3)OCO4)CC2)cc1`, with -21.7%.

Values taken from publication PMC4336329 (PLoS ONE, 2015).
